This note sets out measurements from PubChem BioAssay (Tox21).

A short description of assay [1]: qHTS assay for small molecule agonists of the p53 signaling pathway (AID 651631; calls by dose curve; note: nearly all actives have a fitted effect of over 15% in size; note: potency is the fitted concentration of half-maximal effect). In short, it runs like this:
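Quantitative high-throughput format: 4,000 p53RE-bla HCT-116 cells/well, 5 h pre-incubation, 16 h compound exposure at 37 °C, 2 h room-temperature substrate step, fluorescence intensity measured.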

The nature of assay [2]: qHTS assay for small molecule agonists of the p53 signaling pathway - cell viability (AID 651633; calls by dose curve; note: nearly all actives have a fitted effect of over 30% in size; note: potency is the fitted concentration of half-maximal effect). In outline: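 Viability counter-read: CellTiter-Glo luminescence (30 min, room temperature) in the same p53RE-bla plates. These plates had been exposed to compounds for 16 h at 37 C.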
Assay [3] in a line: qHTS assay for small molecule disruptors of the mitochondrial membrane potential - cell viability (AID 720634; calls by dose curve; note: nearly all actives have a fitted effect of over 20% in size; note: potency is the fitted concentration of half-maximal effect). In short, it runs like this:
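Measuring cytotoxicity alongside mitochondrial potential, the screen quantified ATP by luminescence in HepG2 cells after 1 hr compound incubation and a 30 min room-temperature CellTiter-Glo step.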
(In general: qHTS replaces the single test concentration by a dilution series.)

The nature of assay [4]: qHTS assay for small molecule disruptors of the mitochondrial membrane potential (AID 720635). Note: potency is the fitted concentration of half-maximal effect. In outline: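 Mitochondrial membrane potential tracked with Mito-MPS dye, red aggregates (ex 540/em 590 nm) against green monomers (ex 490/em 535 nm). Compound treatment 1 hr at 37C, dye 30 min in HepG2.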
Assay [5] is described as follows: qHTS assay to test for compound auto fluorescence at 590 nm (red) in HepG2 cells (AID 720674). In outline:
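We screened compounds on adherent HepG2 cells, incubating them for an hour at 37 C in 5% CO2 before reading emission at 590 nm under 540 nm excitation; values reflect equivalence to Rose Bengal sodium fluorescence.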

A short description of assay [6]: qHTS assay to test for compound auto fluorescence at 535 nm (green) in HepG2 cells (AID 720675).
Assay [7] in a line: qHTS assay to test for compound auto fluorescence at 460 nm (blue) in HEK293 cells (AID 720678). In outline: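 HEK293 cells (2,000 per well, medium with 10% dialyzed FBS) attached for 4-5 hr at 37C, then received compound and stood overnight at 37C, 5% CO2. Blue fluorescence was read at Ex/Em 405/460 nm and expressed relative to triamterene.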
Assay [8] can be described thus: qHTS assay to test for compound auto fluorescence at 590 nm (red) in HEK293 cells (AID 720679). In outline: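 HEK293 cells (2,000/well, medium with 10% dialyzed FBS) attached for 4-5 hr at 37C, received 23 nL compound and were incubated overnight at 37C, 5% CO2. Red fluorescence was then read at 540/590nm Ex/Em, referenced to Rose Bengal sodium.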
A short description of assay [9]: qHTS assay for small molecules that induce genotoxicity in human embryonic kidney cells expressing luciferase-tagged ATAD5 (AID 651632). Note: nearly all actives have a fitted effect of over 15% in size. Note: potency is the fitted concentration of half-maximal effect. In outline: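 Reporter cells (HEK293T) express luciferase-tagged ATAD5, a protein that accumulates after DNA damage. Treat 16 hr at 37C/5% CO2, add Amplite, wait 30 min at RT, and read luminescence.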
The nature of assay [10]: qHTS assay for small molecules that induce genotoxicity in human embryonic kidney cells expressing luciferase-tagged ATAD5 - cell viability (AID 651634; calls by dose curve; note: nearly all actives have a fitted effect of over 25% in size; note: potency is the fitted concentration of half-maximal effect). In short, it runs like this:
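Seeding of 2,000 HEK293T ATAD5-luciferase cells per well preceded pin-tool compound transfer. Plates sat 15.5 hr at 37C under 5% CO2, then fluorescence was read after 30 min with CellTiter-Fluor.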

“And” between values parts separate entries of the source, which are not always exact repeats. Equal entries are not always repeated. Inconclusive results are not listed. Some compounds were tested as several samples or in several runs, with calls that do not always agree. The source made the active and inactive calls. Unless noted, calls come from the whole dose curve; as a rule, active = well fitted curve in the direction sought with a large enough effect in the repeat runs; inconclusive = weak or mixed curves; inactive = no such curve, though single readings can be large; an effect the other way counts as inactive or inconclusive.

As for `OCC#CCO`, the Potency entry in assay [1], in assay [2], in assay [3], in [4] and in [7] was “inactive” each time. The call in assay [5], in assay [6] and in assay [8] was inactive.

In the case of `CCc1ccccc1O`, the Potency result in [9], in [2], in [10], in assay [3], in [4] and in assay [7] was “inactive” throughout. Moreover, the outcome in assay [5], in assay [6] and in assay [8] was inactive.

On to `O=C(c1ccc(O)cc1)c1ccc(O)cc1O`, for which the Potency result in [9], in [2], in [10] and in assay [7] was “inactive” throughout. Moreover, the Potency in [3] is 55 µM (active); in [4], 19.5 µM (active) and 54.5 µM (active). Further, the compound was called inactive in assay [5], in [6] and in assay [8].

Regarding `Oc1ccc(OCc2ccccc2)cc1`, the Potency was 12.7 µM (active) in assay [9]; 10.1 µM (active) and 23.8 µM (active) in assay [4]. The Potency result in assay [2], in [10], in assay [3] and in assay [7] was “inactive” in each case. The compound was classed as inactive in assay [5], in assay [6] and in assay [8].

Take `CC[Si](OC(C)=O)(OC(C)=O)OC(C)=O`: the Potency entry in assay [9], in assay [2], in assay [10], in [3], in assay [4] and in assay [7] was “inactive” each time. In addition, the outcome in assay [5], in [6] and in assay [8] was inactive.

For the compound `O=C(c1cc(O)c(O)c(O)c1)c1ccc(O)c(O)c1O`, the Potency result in assay [9], in assay [3] and in assay [7] was “inactive” each time. Further, the Potency was 54.3 µM (active) in assay [2]; 54.3 µM (active) and 54.5 µM (active) in [10]; 30.5 µM (active) and 19.3 µM (active) in assay [4]. Also, the compound was classed as inactive in assay [5] and in assay [6].

On to `CCOC(=O)/C=C\C(=O)OCC`, for which the Potency entry in [9], in [2], in assay [10], in assay [3], in assay [4] and in assay [7] was “inactive” each time. Further, the call in [5], in assay [6] and in [8] was inactive.

With `Cc1ccc(C(=O)O)o1`, the Potency result in [9], in assay [2], in assay [10], in assay [3], in assay [4] and in [7] was “inactive” each time. The compound was classed as inactive in assay [5] and in [6].

On to `CC(C)(C)C(=O)C1C(=O)c2ccccc2C1=O`, for which the Potency result in [9], in assay [2], in [3] and in assay [7] was “inactive” in each case. Also, the Potency in assay [10] is 17.1 µM (active) and 7.7 µM (active); in assay [4] it was 10.8 µM (active) and 6.11 µM (active). Moreover, the result in assay [5], in [6] and in assay [8] was inactive.

For `CC(C)Cc1ccccc1`, the Potency result in assay [9], in assay [2], in [10], in assay [3], in [4] and in [7] was “inactive” each time. The compound was called inactive in assay [5], in assay [6] and in assay [8].

As to `CCC(C)C=O` (stereo not given), the Potency result in assay [9], in assay [2], in assay [10], in [3], in assay [4] and in assay [7] was “inactive” each time. For the same compound, the result in assay [5], in assay [6] and in assay [8] was inactive.

In the case of `CC(C)NCC(O)COc1cccc2ccccc12` (stereo not given), the Potency result in assay [1], in assay [2], in assay [3] and in assay [7] was “inactive” throughout. Also, the compound was called inactive in assay [5], in assay [6] and in assay [8].

Consider `COCC(=O)O`, for which the Potency entry in assay [9], in assay [2], in assay [10], in [3], in [4] and in assay [7] was “inactive” throughout. Besides, the outcome in assay [5], in [6] and in assay [8] was inactive.

Take `Oc1c(Cl)cc(Cl)c(Cl)c1Cl`: the Potency is 16.9 µM (active) in assay [1]; “inactive and 61.1 µM (active)” in assay [2]; 11.9 µM (active) and 19.3 µM (active) in assay [4]. The Potency entry in assay [9] and in assay [7] was “inactive” in each case. For the same compound, the call in [5] and in assay [6] was inactive.

In the case of `Cc1cc(O)cc(C)c1Cl`, the Potency entry in assay [9], in [2], in [10], in assay [3] and in assay [7] was “inactive” throughout. Further, the Potency in assay [4] was 21.1 µM (active) and 21.7 µM (active). Further, the compound was classed as inactive in assay [5], in assay [6] and in assay [8].

As for `CS(=O)(=O)c1ccc([C@@H](O)[C@@H](CO)NC(=O)C(Cl)Cl)cc1`, the Potency entry in assay [9], in assay [2], in [10], in assay [3], in assay [4] and in assay [7] was “inactive” each time. The outcome in assay [5], in assay [6] and in assay [8] was inactive.

On to `OC1CCCC1`, for which the Potency entry in [9], in [2], in assay [10], in [3], in assay [4] and in assay [7] was “inactive” in each case. Moreover, the compound was classed as inactive in assay [5] and in [6].

In the case of `Cn1c([N+](=O)[O-])cnc1COC(N)=O`, the Potency entry in assay [9], in assay [2], in assay [10], in [3], in assay [4] and in [7] was “inactive” in each case. The compound was classed as inactive in assay [5], in assay [6] and in [8].

With `CCCCCC/C=C/CCCCCCCC(=O)O`, the Potency result in assay [9], in [2], in [10], in assay [3], in assay [4] and in assay [7] was “inactive” in each case. Further, the compound was called inactive in assay [5], in assay [6] and in assay [8].

Regarding `CCCCNC(N)=O`, the Potency entry in assay [9], in assay [2], in [10], in [3], in [4] and in [7] was “inactive” in each case. In addition, the compound was called inactive in [5] and in [6].

In the case of `C=C1C2CCC(C2)C1(C)C` (stereo not given), the Potency entry in assay [9], in [2], in assay [10], in [3], in assay [4] and in assay [7] was “inactive” each time. Besides, the outcome in assay [5], in [6] and in assay [8] was inactive.

For the compound `CN(CCOc1ccc(CC2SC(=O)NC2=O)cc1)c1ccccn1` (stereo not given), the Potency entry in assay [9], in [2], in assay [10], in assay [3] and in assay [7] was “inactive” in each case. Also, the Potency in [4] is 48.3 µM (active). In addition, the compound was called inactive in [5], in assay [6] and in [8].

With `C=C1CC[C@H](O)CC1=C/C=C1\CCC[C@]2(C)[C@@H]([C@H](C)/C=C/[C@H](C)C(C)C)CC[C@@H]12`, the Potency entry in [9], in assay [10], in assay [3] and in assay [7] was “inactive” in each case. In addition, the Potency is 54 µM (active) and 68.6 µM (active) in assay [2]; “inactive and 60.6 µM (active)” in [4]. In addition, the compound was called inactive in assay [5], in [6] and in assay [8].

For `C/C=C(C)/C=C/C=C(C)C`, the Potency entry in [1], in assay [9], in assay [2], in assay [3] and in assay [7] was “inactive” in each case. Moreover, the outcome in assay [5], in assay [6] and in assay [8] was inactive.

As to `OCC1CCCO1` (stereo not given), the Potency entry in assay [9], in assay [2], in [10], in [3], in assay [4] and in assay [7] was “inactive” throughout. The result in [5], in [6] and in [8] was inactive.
